Compound activity: PubChem, Buhrlage Lab, Dana-Farber Cancer Institute and Novartis Institutes for BioMedical Research (Cambridge, Mass)
This is a sample that favours compounds with a hit; in the whole collection about 13% have one here.
USP30 inh = inhibitors of human USP30 deubiquitinase; AID 1645860; Q70CQ3; inhibition, % at 25 µM; actives 5.3% (n = 47,000); purified USP30, Ub-rhodamine cleavage fluorescence
USP17 inh = inhibitors of human USP17 deubiquitinase; A8MUK1; purified USP17, Ub-rhodamine cleavage fluorescence, 3 h; inhibition, % at 50 µM; actives 6.5% (n = 47,000)
USP28 inh = human USP28 deubiquitinase inhibition; AID 1645857; inhibition, % at 25 µM; purified USP28, Ub-rhodamine cleavage fluorescence, 30 min; actives 3% (n = 47,000)
USP10 block = blocks human USP10 ubiquitin-rhodamine cleavage | purified USP10, Ub-rhodamine fluorescence, 60 min | inhibition, % at 20 µM | actives 1.1% (n = 47,000) | AID 1645856
USP8 block = inhibitors of human USP8 deubiquitinase | actives 4.2% (n = 47,000) | inhibition, % at 20 µM | P40818 | purified USP8, Ub-rhodamine cleavage fluorescence, 30 min
Target sequence (P40818 whole entry, looked up): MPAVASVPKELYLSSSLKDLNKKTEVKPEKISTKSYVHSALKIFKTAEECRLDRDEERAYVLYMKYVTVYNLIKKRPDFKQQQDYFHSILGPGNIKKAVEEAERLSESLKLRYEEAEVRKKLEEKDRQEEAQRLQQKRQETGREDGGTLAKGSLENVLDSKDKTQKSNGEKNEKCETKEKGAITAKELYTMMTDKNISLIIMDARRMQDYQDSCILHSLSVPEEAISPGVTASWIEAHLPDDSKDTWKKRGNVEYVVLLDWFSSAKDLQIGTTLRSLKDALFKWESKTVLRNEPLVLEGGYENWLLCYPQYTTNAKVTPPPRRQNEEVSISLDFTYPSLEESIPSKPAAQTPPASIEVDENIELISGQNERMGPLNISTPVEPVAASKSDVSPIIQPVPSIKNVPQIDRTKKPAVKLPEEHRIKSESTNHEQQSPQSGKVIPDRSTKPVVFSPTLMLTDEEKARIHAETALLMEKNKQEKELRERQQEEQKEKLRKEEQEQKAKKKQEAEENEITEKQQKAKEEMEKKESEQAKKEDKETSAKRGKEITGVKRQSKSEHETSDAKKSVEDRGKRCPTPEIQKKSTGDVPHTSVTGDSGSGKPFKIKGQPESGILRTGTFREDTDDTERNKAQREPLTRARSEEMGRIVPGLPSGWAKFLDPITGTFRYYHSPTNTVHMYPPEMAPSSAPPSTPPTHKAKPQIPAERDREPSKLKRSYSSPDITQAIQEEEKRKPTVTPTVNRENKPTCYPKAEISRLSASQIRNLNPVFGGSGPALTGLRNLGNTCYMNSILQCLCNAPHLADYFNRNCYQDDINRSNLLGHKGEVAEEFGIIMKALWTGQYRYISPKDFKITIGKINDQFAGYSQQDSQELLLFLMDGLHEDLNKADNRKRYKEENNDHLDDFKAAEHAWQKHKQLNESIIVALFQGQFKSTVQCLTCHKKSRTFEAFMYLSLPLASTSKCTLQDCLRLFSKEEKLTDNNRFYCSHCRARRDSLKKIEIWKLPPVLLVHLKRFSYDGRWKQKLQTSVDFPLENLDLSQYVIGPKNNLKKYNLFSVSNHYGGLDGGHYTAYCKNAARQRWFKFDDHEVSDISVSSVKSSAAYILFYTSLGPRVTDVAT
Numbers stand for hits; . = inactive; / = no result shown. Cut-off read from the data, not from the text of the source: active = inhibition above about 30%; inactive = the rest.

SMILES	USP30 inh	USP17 inh	USP28 inh	USP10 block	USP8 block
Cn1c(=O)[nH]c2nncnc2c1=O	.	73	.	.	34
COc1cccc2c1NC(=O)C21CCN(C(=O)Nc2cccc(C)c2)CC1	.	54	.	.	.
O=C1c2c(O)c(Cl)cc3c2[C@@]2(Oc4cc(Cl)c(O)c5c4[C@]3(O2)[C@@H]2O[C@@H]2C5=O)[C@@H]2O[C@H]12	.	76	78	69	54
O=C1CC2(CCNCC2)CC(=O)N1CC1CC1	.	.	.	.	.
CC1=C(O)C(=O)C=C2C1=CC=C1[C@@]2(C)CC[C@@]2(C)[C@@H]3C[C@](C)(C(=O)O)CC[C@]3(C)CC[C@]12C	.	54	64	81	46
O=C(Nc1ccccn1)c1c(O)c2ccccc2n(Cc2ccccc2)c1=O	.	.	.	.	69
Cc1cccc(C)c1-n1nnnc1C1(N)CCC(C)CC1 (configuration not stated)	33	.	.	.	.
CN1C(=O)C23SSC1(CO)C(=O)N2C1Nc2ccccc2C1(C12c4ccccc4NC1N1C(=O)C4(CO)SSC1(C(=O)N4C)C2O)C3O (configuration not stated)	.	.	.	.	.
CCC(=O)CCCCC[C@@H]1NC(=O)[C@H]2CCCCN2C(=O)[C@H]([C@@H](C)CC)NC(=O)[C@H](Cc2cn(OC)c3ccccc23)NC1=O	.	36	.	.	.
CCN(CC)C(=O)c1ccc(NC(=O)CN2CCc3cc(OC)c(OC)cc3C2)cc1	.	.	.	.	40
CCOC(=O)C12CC(C)(OC(C)=O)C1c1ccccc1OC2=O (configuration not stated)	.	.	.	.	.
Cc1nn(Cc2ccccc2)c(C)c1C(=O)NCc1ccccc1	.	.	.	.	.
Cc1ccccc1COc1ccc(C2SCC(=O)Nc3n[nH]c(C)c32)cc1 (configuration not stated)	41	36	.	.	.
COc1ccc(C2(CCNCc3ccc(Cl)cc3)CCOC(C)(C)C2)cc1 (configuration not stated)	34	.	.	.	.
O=C(NCc1cccnc1)c1cccn(Cc2ccc(Cl)cc2)c1=O	32	.	.	.	.
Cc1ccc(C)c(Cn2cccc(C(=O)Nc3ccccn3)c2=O)c1	.	.	34	.	.
CC(C)C12CN3CC(C(C)C)(CN(C1)C3c1ccccn1)C2O (configuration not stated)	.	39	.	.	47
c1cnc(N2CCC23CCN(Cc2ccncc2)C3)nc1 (configuration not stated)	.	.	.	.	.
CCOc1cccc(CNC(=O)c2cn(C)c3ncccc23)c1	.	.	.	.	.
NC1(c2nnnn2-c2ccccc2)CCCCC1	/	.	/	.	.
Cn1cc(CN2CCO[C@@H]3CC(COc4ccccn4)C[C@H]32)cn1 (some centres not stated)	/	.	/	.	.
CC(C)=CCCC1(C)C=Cc2c(O)c3c(c(CC=C(C)C)c2O1)OC12C(=CC4CC1C(C)(C)OC2(C/C=C(/C)C(=O)O)C4=O)C3=O (configuration not stated)	71	89	82	82	73
CN1C[C@@H]2C[C@H](NC(=O)c3cccnc3)CN2Cc2ccccc21	.	.	.	.	.
CCCn1c(C)cc(C(=O)COC(=O)C(O)(c2ccccc2)c2ccccc2)c1C	.	.	.	.	.
O=C(Nc1nc2ccccc2s1)c1cccn(Cc2ccc(Cl)cc2)c1=O	.	.	.	.	.
SMILES	USP30 inh	USP17 inh	USP28 inh	USP10 block	USP8 block
CC(C)=CCOC(C)(C)[C@H]1OC2CC[C@@]3(C)C(CCC4Cc5c([nH]c6ccccc56)[C@@]43C)C23OC3[C@@H]1O (some centres not stated)	84	87	88	76	40
O=C(NC1CC1)[C@H]1C[C@@H]2CCN(Cc3ccncc3)C[C@H]2O1	.	.	.	.	.
CC(=O)O[C@H]1[C@]2(O)C[C@]34SS[C@](CO)(C(=O)N3[C@@H]2C[C@@]12O[C@@H](C)C(C)(C)C2=O)N(C)C4=O	63	.	.	.	.
C=C1[C@@H](C)[C@H]2[C@H](Cc3ccccc3)NC(=O)[C@]23[C@H](OC(C)=O)/C=C/[C@@](C)(O)C[C@@H](C)C/C=C/[C@H]3[C@@H]1O	.	.	.	.	.
O=C(c1nc(-c2ccncc2)no1)N1CCC2(CC1)OCCO2	.	.	.	.	31
CCOC(=O)[C@@H]1[C@@H](c2ccccc2)CN2CCN(S(C)(=O)=O)C[C@H]12	.	.	.	.	.
CCC(C)CC(C)CC(C)/C=C(\C)C1OC(O)(C(C)(O)C(=O)NC2C(=O)N3NCCCC3C(=O)N(O)CC(=O)N(C)CC(=O)NCC(=O)N(C)CC(=O)OC2C(C)C)CCC1OC (configuration not stated)	.	.	.	.	.
COc1cccc2c1NC(=O)C21CCN(C(=O)Nc2ccc(F)cc2)CC1	.	.	.	.	.
O=C(NCc1ccccn1)c1cc2cccnc2n(Cc2ccccc2)c1=O	.	.	.	.	.
CS(=O)(=O)c1ccc(C(=O)N(Cc2ccco2)C2CCN(Cc3cccc(C#N)c3)CC2)cc1	.	.	.	.	.
CCN1CCN(c2nc3ccccc3c(=O)n2-c2ccc(Cl)cc2)CC1	.	.	.	.	.
Cc1nn(Cc2ccccc2)c(C)c1C(=O)NC1CCCc2ccccc21 (configuration not stated)	54	.	.	.	.
CC[C@@]1(O)C[C@H](OC2CC(N(C)C)C(OC3CC(O)C(OC4CCC(=O)C(C)O4)C(C)O3)C(C)O2)c2c(cc3c(c2O)C(=O)c2c(O)ccc(O)c2C3=O)[C@H]1C(=O)OC (some centres not stated)	.	71	.	.	.
CCN1C[C@]2(COC)CC[C@H](OC)C34C5C[C@@H]6[C@@H](OC)CC7(OCOC7(C13)[C@@H](O)C42)C5[C@H]6OC (some centres not stated)	.	.	.	.	.
CN1C(=O)[C@@]23CC4=CC=C[C@H](O)C4N2C(=O)[C@]1(CO)SS3 (some centres not stated)	35	.	.	.	.
C[C@@H]1CC[C@@]2(OC1)O[C@H]1C[C@H]3[C@@H]4CC=C5C[C@@H](O[C@@H]6O[C@@H](CO)[C@@H](O[C@@H]7O[C@@H](C)[C@H](O[C@@H]8O[C@@H](C)[C@H](O)[C@H](O)[C@H]8O)[C@H](O)[C@H]7O)[C@H](O)[C@@H]6O[C@@H]6O[C@@H](C)[C@H](O)[C@H](O)[C@H]6O)CC[C@]5(C)[C@H]4CC[C@]3(C)[C@H]1[C@@H]2C	96	55	38	.	.
CC1OC(OC2C(O)C(O)C(O)C(O)C2O)C(N)CC1N=C(N)C(=O)O (configuration not stated)	.	.	.	.	.
